Only some compounds are listed: those with a hit (about 7.4% of all), similar ones and a draw of the others.
Rab9 prom act = Rab9 promoter activation | Huh7 Rab9 promoter-luciferase reporter, luminescence, 24 h | Potency, µM (highest dose often 9.22 µM), for inactives: at the top dose activation, negative = inhibition, hits mostly activators | 320,000 compounds, 2.8% hits | AID 485297; further: % of control where 0% means no effect; nearly all actives have a fitted effect of over 60% in size
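Using Huh7 cells stably transfected with Rab9 promoter–luciferase, compounds were incubated 24 h at 37 °C, 5% CO2; luciferase luminescence was read 10 min after reagent addition.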
KinaseGlo FLuc = counter-screen: inhibitors of Kinase-Glo firefly luciferase; Q27757; Kinase-Glo luciferase, ATP luminescence, 8 min; Potency, µM (titrated, usually from 38.3 µM), for inactives: top-dose activity change, negative = inhibition, usual class: inhibitors; 200,000 compounds, 0.28% hits; AID 1379; further: on the % scale 0 is the no-effect control and ±100 the full control effect; nearly all actives have a fitted effect of over 60% in size
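Compound is pinned into ATP-containing buffer (10 uM ATP, imidazole pH 7.2, 7 mM MgCl2). Kinase-Glo luciferase reagent is then added. Light output is recorded following an 8-min room-temperature incubation.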
SMN2 splice enh = increases expression of the SMN2 splice variant; 210,000 compounds, 2.8% hits; HEK293 SMN2-luciferase splicing reporter, luminescence, 30-36 h; Potency, µM (highest dose often 46.1 µM), without a hit: at the highest dose activity change, positive = activation, most hits filed as activators; further: % of control where 0% means no effect; nearly all actives have a fitted effect of over 55% in size
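qHTS luciferase splicing reporter: luminescence rises when SMN2 exon 7 is included in transfected HEK293 cells. Compound exposure lasted 30-36 h at 37C, with 4.5 mM final sodium butyrate as control, followed by a ONE-Glo read.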
NPC1 prom act = NPC1 promoter activation; Huh7 NPC1 promoter luciferase reporter, 24 h; Potency, µM (titrated, usually from 9.22 µM), without a hit: top-dose activation, most hits filed as activators; 320,000 compounds, 2.4% hits; further: % of control where 0% means no effect; nearly all actives have a fitted effect of over 60% in size
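Luciferase expression driven by the NPC1 promoter was measured in stably transfected Huh7 cells after a 24 h compound incubation, using a luciferase reagent and a luminescence read.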
FLuc modulator = counter-screen for miR-21 project: firefly luciferase inhibitors or activators. purified FLuc, Km substrates, luminescence inhibition. 360,000 compounds, 6.9% hits. AID 588342. Potency, µM (highest dose often 57.5 µM), without a hit: top-dose activity change, negative = inhibition, usual class: inhibitors;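 further: plate controls were vehicle for no effect and reference inhibitor for full effect; nearly all actives have a fitted effect of over 55% in size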
Target sequence (P08659 whole entry, looked up): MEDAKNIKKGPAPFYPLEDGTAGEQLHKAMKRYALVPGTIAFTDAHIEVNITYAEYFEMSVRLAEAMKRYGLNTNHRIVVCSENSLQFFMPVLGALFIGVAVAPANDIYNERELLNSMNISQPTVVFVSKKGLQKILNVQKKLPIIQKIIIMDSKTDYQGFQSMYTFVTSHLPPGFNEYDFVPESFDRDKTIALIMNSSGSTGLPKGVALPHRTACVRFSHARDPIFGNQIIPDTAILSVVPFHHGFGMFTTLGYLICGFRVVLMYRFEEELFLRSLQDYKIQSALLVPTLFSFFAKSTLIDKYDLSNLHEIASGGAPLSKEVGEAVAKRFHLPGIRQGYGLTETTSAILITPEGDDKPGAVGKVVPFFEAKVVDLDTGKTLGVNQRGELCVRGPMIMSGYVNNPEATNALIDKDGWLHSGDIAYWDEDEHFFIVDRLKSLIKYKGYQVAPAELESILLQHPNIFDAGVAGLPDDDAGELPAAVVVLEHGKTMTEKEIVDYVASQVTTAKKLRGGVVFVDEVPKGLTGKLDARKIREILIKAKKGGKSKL
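Purified P. pyralis luciferase, 10 nM final, with Km-level 10 uM D-luciferin and 10 uM ATP in 50 mM Tris acetate pH 7.5, 10 mM Mg acetate, 0.01% Tween-20, 0.05% BSA; 6-point qHTS titration about 60 µM downward; luminescence read.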
ELG1 genotox = inducers of genotoxicity in HEK293T ELG1-luciferase cells. HEK293T ELG1-luciferase reporter, luminescence, 16 h. Potency, µM (highest dose often 46 µM), without a hit: top-dose activity change, positive = activation, actives largely listed as activators. AID 504466. 330,000 compounds, 1.3% hits; further: % of control where 0% means no effect; nearly all actives have a fitted effect of over 60% in size
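HEK293T cells expressing luciferase-tagged ELG1 were treated with compound or DMSO for 16 hr at 37°C. Luciferase activity was then read after 30 min with ONE-Glo at room temperature; rising signal flags genetic stress.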
Numbers without * were called inactive; ? = inconclusive; . = no result given; [ ] = another dose, or the depositor's remark. The call rests on the fitted dose curve; in most records, active means well fitted curve in the direction sought with a large enough effect; inconclusive means small, poorly fitted or top-dose-only effect, or another doubt; inactive means no such curve, though single readings can be large; an effect the other way counts as inactive or inconclusive. Potency means the concentration at half of the fitted maximal effect.

SMILES	Rab9 prom act	KinaseGlo FLuc	SMN2 splice enh	NPC1 prom act	FLuc modulator	ELG1 genotox
CN(C(=O)/C=C/c1cnc2ccccc2c1)C1CCCCC1	1.12µM*	-2.3%	3.16µM*	1.58µM*	4.26µM*	-0.9%
COc1ccccc1NC(=O)CN1C(=O)CCSc2ccccc21	.	.	24.4%	.	5.1%	.
COc1cccc(-c2cn3nc(C)c(C)nc3n2)c1	2.82µM*	11.2µM*	12.6µM*	2µM*	10.7µM*	?
O=C(Nc1ccccc1)OCc1cc(-c2ccccc2Cl)on1	3.3%	4.1%	?	25.2%	13.5µM*	20.0%
CCc1nn2cc(-c3ccccc3)nc2s1	0.126µM*	10µM*	1.41µM*	0.112µM*	0.477µM*	.
COC(=O)c1ccccc1NC(=O)c1ccc(-c2ccc(Br)cc2)o1	0.794µM*	-0.5%	28.3%	10.4%	-7.4%	1.84µM*
CC(C)c1ccc(-c2csc(NC(=O)c3cccs3)c2C(=O)O)cc1	1.6%	.	.	19.9%	16.9µM*	-12.3%
COCC(=O)N1CCC2(CCCN(C(=O)Nc3ccc(OC)cc3)C2)CC1	.	-2.7%	-3.6%	.	.	.
CCCCc1cc2c(cn1)C(=O)C(C)(OC(C)=O)C(=O)C2 (configuration not stated)	.	-7.6%[7.66 µM]	2.3%[9.22 µM]	.	.	.
Cc1cc(N/N=C/c2ccc(O)cc2O)nc(N2CCOCC2)n1	-4.0%	.	.	-2.6%	7.57µM*	3.7%
Cc1ccc(NC(=O)CN(C)C(=O)c2cc(-c3ccco3)nc3ccccc23)cc1	0.6%	.	.	-3.7%	23.9µM*	-4.2%
COc1ccc(C(=O)Nc2cc(OCc3ccccc3)c(Cl)cc2Cl)cc1	0.1%	-0.7%	-14.7%	-2.5%	1.3%	-2.9%
CCOC(=O)c1cc(-c2ccc3c(c2)OCCO3)n[nH]1	1.58µM*	-3.7%	.	3.16µM*	2.39µM*	?
O=C(Cc1c[nH]c2ccccc12)Nc1nnc(C2CC2)s1	-0.9%	-0.8%	11.2µM*	2.0%	0.7%	-10.0%
Cc1ccc(C2C(=O)c3ccccc3C2=O)cc1	23.5%	.	.	12.0%	16.9µM*	4.1%
C=CCNC(=O)c1ccc(-c2nc(-c3ccc(Cl)c(Cl)c3)cs2)cc1	1.0%	3.4%	-7.2%	-3.6%	0.9%	1.6%
O=C(c1ccc(COc2ccc(Cl)cc2)cc1)N1CCCCC1	?	-2.6%	11.9%	?	12µM*	?
Cc1ccc(NC2=C([N+](=O)[O-])CS(=O)(=O)C2)cc1	13.3%	-2.9%	18.1%	8.0%	13.5µM*	26.3%
Cc1cc(C)c2c(=O)n(CC(=O)NCCCN3CCOCC3)sc2n1	0.4%	7.94µM*	-32.2%	-3.6%	?	5.5%
CCn1cnc2cc(NCc3ccc(C)cc3)ccc21	3.98µM*	-1.1%	12.6µM*	2.82µM*	15.1µM*	8.2µM*
CCOC(=O)c1ccc(NC(=O)c2sc3ccccc3c2Cl)cc1	.	.	7.1%	.	3.0%	.
O=[N+]([O-])c1cccc(CSc2nnc3ccccn23)c1	0.5%	-2.7%	1.8%	-4.1%	6.2%	3.5%
O/N=C1\CCCc2ccccc21	11.3%	.	.	5.3%	1.8%	-0.3%
Cc1ccc(NC(=O)C(=O)Nc2ccccn2)cc1	0.316µM*	?	1.58µM*	?	0.536µM*	?
CC(C)c1onc(C(=O)Nc2ccc3c(c2)OCO3)c1[N+](=O)[O-]	0.4%	.	.	0.8%	26.9µM*	?
SMILES	Rab9 prom act	KinaseGlo FLuc	SMN2 splice enh	NPC1 prom act	FLuc modulator	ELG1 genotox
Cc1[nH]c2ccccc2c1C1=NNC(=Nc2ccc(F)cc2)SC1	-3.1%	-1.0%	-38.3%	-0.3%	-4.6%	-13.1%
O=C(Nc1ccon1)c1cnc2sccn2c1=O	11.6%	.	.	21.2%	-19.7%	1.0%
CCn1cc(Br)c(C(=O)Nc2cccc(Cl)c2)n1	2µM*	1.4%	11.2µM*	3.98µM*	?	?
CCOc1ccc(-c2cn3nc(CC(C)C)sc3n2)cc1	.	.	16.9%	.	2.69µM*	.
COc1ccc(OCc2cc(C(=O)NCCN3CCCC(O)C3)no2)c(Cl)c1 (configuration not stated)	-2.1%[1.84 µM]	.	.	1.9%	?	2.6%
Fc1ccc(CNc2nc3c(-c4ccc(F)cc4)nnn3c3ccccc23)cc1	.	.	8.2%	.	1.4%	.
Cn1c2ccccc2c2cc(/C=N/NC(=O)c3ccc(O)cc3O)ccc21	5.7%	.	.	0.0%	?	-2.9%
Fc1ccc(C2=CC(c3ccco3)n3ncnc3N2)cc1 (configuration not stated)	1.9%	2.7%	8.4%	-5.7%	1.7%	1.4%
O=C(OCCc1cc2ccccc2c(=O)o1)c1cccs1	0.6%	.	.	26.2%	4.26µM*	-0.5%
CCCn1c(C)nc2c(NCCN(C)C)nc(C)nc21	.	-2.6%	5.7%	.	.	.
Cc1c(OCC(F)(F)F)ccnc1CSc1nc2ccccc2[nH]1	?	-1.8%	-21.0%	?	12µM*	16.5%
COc1ccccc1OCCn1c(C(C)Oc2ccccc2)nc2ccccc21 (configuration not stated)	.	.	-28.0%	.	-17.5%	.
O=C(/C=C/Nc1ccc(F)cc1F)c1ccco1	3.55µM*	10µM*	2.82µM*	?	0.213µM*	0.461µM*
NCc1nnn(Cc2ccccc2)c1N	.	-0.2%[7.66 µM]	-5.8%[9.22 µM]	.	.	.
COc1ccc(OC(C)c2nc3ccccc3[nH]2)cc1 (configuration not stated)	.	.	.	.	-2.2%	.
O=C(N/N=C/c1cccc2ccccc12)c1cccs1	3.55µM*	.	.	5.62µM*	2.13µM*	?
CCc1nnc(NC(=O)CSc2n[nH]c(-c3ccccc3O)n2)s1	-7.1%	-1.3%	.	0.8%	16.9µM*	0.4%
CC(Sc1nccn1C)C(=O)Nc1ccccc1C#N (configuration not stated)	.	.	-8.1%	.	-3.2%	.
CCOc1ccc(S(=O)(=O)N(C)c2ccc(OCC(=O)N3CCOCC3)cc2)cc1	1.5%	4.2%	0.0%	0.7%	-3.5%	-2.9%
COc1cc2nc(NCCc3ccc(Cl)cc3)n3nc(-c4ccccc4)nc3c2cc1OC	.	.	-3.5%	.	-7.0%	.
CN1CCN(c2ccc(NC(=O)c3ccc(Br)o3)cc2)CC1	?	.	.	1.58µM*	12µM*	16.4µM*

Assay outcomes deposited in PubChem by National Center for Advancing Translational Sciences (NCATS).
